Experimental data: PubChem BioAssay (NCATS)
Calls of active or inactive are those of the source. Calls come from the whole dose curve; as a rule, active = well fitted curve in the direction sought with a large enough effect; inconclusive = small, poorly fitted or top-dose-only effect, or another doubt; inactive = no such curve, though single readings can be large; an effect the other way counts as inactive or inconclusive.

Assay: Cellular Toxicity (caspase-3) HUV-EC-C (AID 656)
Details: HUV-EC-C cells, caspase-3 activation (apoptosis), vehicle = 0, 100 µM tamoxifen = 100%; series mostly up to 92.2 µM
Procedure, shortened: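 HUV-EC-C endothelial cells, 1000/well, were pre-incubated 5 hr at 37°C, then exposed to compounds for 16 hr at 37°C. Caspase-Glo 3/7 luminescence was read after 20 min at room temperature. AC50 came from Hill fits, normalized to DMSO and 100 uM tamoxifen.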

SMILES	outcome
Cc1cc(C)cc(O)c1	inactive
Cc1ccc(C#N)cc1	inactive
[O-]/[N+](=N\O)c1ccccc1	inactive
CC(=O)Nc1cccc(N)c1	inactive
CCCCC(CC)CO (stereo not drawn)	inactive
CC(=O)c1ccccc1[N+](=O)[O-]	inactive
Nc1cc(Cl)c([N+](=O)[O-])cc1O	inactive
O=C(O[C@@H](C(=O)O)[C@@H](OC(=O)c1ccccc1)C(=O)O)c1ccccc1	inactive

Assay: Cellular Toxicity (caspase-3) SHSY5Y (AID 657)
Details: SH-SY5Y caspase-3 activation, DMSO zero, 10 µM staurosporine = 100%; series mostly up to 91.7 µM
Procedure, shortened: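 SH-SY5Y human neuroblastoma cells (1500/well) were treated with compounds for 16 h at 37 °C, then Caspase-Glo 3/7 luminescence was read after 1 h at room temperature. Data normalized to DMSO and 10 uM staurosporine; AC50 from Hill fits.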

SMILES	outcome
Nc1ccccc1S(=O)(=O)O	inactive
c1ccsc1	inactive
FC(F)(F)c1ccccc1Cl	inactive
O=C1NC(=O)c2cc([N+](=O)[O-])ccc21	inactive
Cc1c(C(=O)O)cccc1[N+](=O)[O-]	inactive
C[C@@H]1O[C@@H](O[C@@H]2[C@@H](O)[C@H](OCCc3ccc(O)c(O)c3)O[C@H](CO[C@@H]3O[C@H](CO)[C@@H](O)[C@H](O)[C@H]3O)[C@H]2OC(=O)/C=C/c2ccc(O)c(O)c2)[C@H](O)[C@H](O)[C@H]1O	inactive
O=Cc1ccc(C(=O)O)cc1	inactive
NC(=O)CCCCC(N)=O	inactive
CCc1ccccc1	inactive
CCNc1ccccc1	inactive
C=Cc1ccc(C=C)cc1	inactive
Cc1ccccc1C(N)=O	inactive
CCCCC(=O)N(C)C	inactive
CC#N	inactive
CC(=O)CCc1ccccc1	inactive
C=C(C)C1CC=C(C)C(OC(C)=O)C1 (stereo not drawn)	inactive
Nc1cccc2c(=O)[nH][nH]c(=O)c12	inactive
CC(=O)c1cc(C)oc1C	inactive
C=CCOC(=O)COCCC(C)C	inactive
C=CCOC(=O)CCCCCCCC	inactive

SMILES	outcome
NC(=S)NNC(N)=S	inactive
CSCCC=O	inactive
CCC(C)O (stereo not drawn)	inactive
CCCC(C)CO (stereo not drawn)	inactive
CCC(=O)/C=C/C1C(C)=CCCC1(C)C (stereo not drawn)	inactive
C=CCCCCCC	inactive
CC(C)=CCl	inactive
Nc1ccc([N+](=O)[O-])c(N)c1	inactive
CC(=O)Nc1ccccc1C	inactive
CCCCCCCCN	inactive
CC(CCl)OC(C)CCl (stereo not drawn)	inactive
O=[N+]([O-])c1ccccc1CCO	inactive
Cc1cc(C)cc(O)c1	inactive
Cc1ccc(C#N)cc1	inactive
[O-]/[N+](=N\O)c1ccccc1	inactive
CC(=O)Nc1cccc(N)c1	inactive
CCCCC(CC)CO (stereo not drawn)	inactive
CC(=O)c1ccccc1[N+](=O)[O-]	inactive
Nc1cc(Cl)c([N+](=O)[O-])cc1O	inactive
O=C(O[C@@H](C(=O)O)[C@@H](OC(=O)c1ccccc1)C(=O)O)c1ccccc1	inactive
